# Experimental data: the supplement of paper PMC6555819
# How the values were obtained:
# Assay in all cases: PBM binding z-score (relative to random genomic background probes); higher = stronger binding; sequences stand for … in GC…GCGATTGACAGCGTAGAATGAAGG
# [1] = system: PPARg:RXRa DBDmut IVT, anti-RXR (DBD mutation: RXRa K156A/R161A, NR concentration 270 nM, RXRa partner concentration 90 nM)
# How it was run: (§1)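 Probes were double-stranded and carried 34-nt variable regions with direct-repeat seeds, single-nucleotide variants, half-site ablations and random human genomic background sequences, printed on custom Agilent 4×180K protein-binding microarrays. Arrays were incubated 1 h with ligand-free nuclear receptor dimers in PBS pH 7.4, 2% milk, 0.02% Triton X-100, 1 mM DTT, 0.2 mg/mL BSA and 0.4 mg/ml salmon testes DNA. Antibodies against each partner (one per run) detected binding, and scanned fluorescence was regression-normalized. Binding z-scores use the random background probes as reference.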
# [2] = system: PPARg:RXRa IVT, anti-PPARg (NR concentration 270 nM, RXRa partner concentration 90 nM)
# How it was run: as §1
# [3] = system: PPARg DBDmut:RXRa IVT, anti-PPARg (DBD mutation: PPARg1 K132A/R137A, NR concentration 270 nM, RXRa partner concentration 90 nM)
# How it was run: as §1
# [4] = system: PPARg DBDmut IVT, anti-PPARg (DBD mutation: PPARg1 K132A/R137A, NR concentration 270 nM)
# How it was run: as §1
# [5] = system: PPARg homodimer (NR concentration 180 nM)
# How it was run: as §1
# [6] = system: PXR:RXRa (NR concentration 270 nM, RXRa partner concentration 90 nM)
# How it was run: as §1
# [7] = system: PXR homodimer (NR concentration 270 nM)
# How it was run: as §1
# [8] = system: RARa:RXR (NR concentration 270 nM, RXRa partner concentration 90 nM)
# How it was run: as §1
# [9] = system: RARa homodimer (NR concentration 270 nM)
# How it was run: as §1
# [10] = system: RARb:RXRa (NR concentration 270 nM, RXRa partner concentration 90 nM)
# How it was run: as §1
# [11] = system: RARb homodimer (NR concentration 270 nM)
# How it was run: as §1
# [12] = system: RARg:RXRa (NR concentration 270 nM, RXRa partner concentration 90 nM)
# How it was run: as §1
# [13] = system: RARg homodimer (NR concentration 270 nM)
# How it was run: as §1
# [14] = system: RXRa DBDmut IVT, anti-RXR (DBD mutation: RXRa K156A/R161A, NR concentration 90 nM)
# How it was run: as §1
# [15] = system: RXRa homodimer (NR concentration 180 nM)
# How it was run: as §1
# [16] = system: THRa:RXRa (NR concentration 90 nM, RXRa partner concentration 90 nM)
# How it was run: as §1
# [17] = system: THRa homodimer (NR concentration 90 nM)
# How it was run: as §1
# [18] = system: VDR homodimer (NR concentration 270 nM)
# How it was run: as §1
Sequence,PBM binding z-score [1],PBM binding z-score [2],PBM binding z-score [3],PBM binding z-score [4],PBM binding z-score [5],PBM binding z-score [6],PBM binding z-score [7],PBM binding z-score [8],PBM binding z-score [9],PBM binding z-score [10],PBM binding z-score [11],PBM binding z-score [12],PBM binding z-score [13],PBM binding z-score [14],PBM binding z-score [15],PBM binding z-score [16],PBM binding z-score [17],PBM binding z-score [18]
AGAATGAGGTTATTAAGGTCAGGGAATTGCGGTC,4.18,4.42,1.61,0.235,2.65,5.11,11.1,4.38,1.85,3.79,4.31,4.16,3.63,2.88,4.62,4.71,5.16,4.86
ACAAGCAGGCCAAGTTTGGGTCACTCAAACAAAG,0.823,1.59,-0.817,-0.239,-0.0252,0.706,-0.465,1.56,-0.485,2,2.34,2.8,1.88,-0.286,1.1,2.47,0.738,-0.0153
CTCGAAAGGTCGTGCTCTGGTGAGTATACCAAAC,1.12,1.7,0.0542,0.48,1.41,2.92,-0.238,3.6,0.169,3.86,2.73,4.35,3.14,2.01,4.69,2.61,0.441,0.997
TCAGATAGGTAAATGCTAGGTGAAAGTCCGATCT,2.06,0.684,0.761,0.0198,0.547,0.13,-0.341,0.568,-0.137,0.156,0.292,0.258,0.0345,1.06,0.464,1.22,-0.0517,-0.287
